# Data from PubChem BioAssay AID485364 (National Center for Advancing Translational Sciences (NCATS), 2010).
# Several values for one entry are separate records, joined by “and”; a condition that tells them apart may be missing. Identical values can stand only once. Screen size: about 360,000 compounds; about 11,000 (3.1%) were called active. Inconclusive results (about 4%) are left out. Calls follow the shape of the dose curve; as a rule, active = well fitted inhibition curve with a large enough effect; inconclusive = small, poorly fitted or top-dose-only effect; inactive = no such curve, though single readings can be large or run the other way. For the sample, actives were picked, then their nearest neighbours and some compounds at random. Some structures have more than one record in an assay (separate samples or runs), and their calls can disagree.
# Biological target: Schistosoma mansoni thioredoxin glutathione reductase (TGR) (UniProt Q962Y6)
# Assay: qHTS Assay for the Inhibitors of Schistosoma Mansoni Peroxiredoxins; also: nearly all actives have a fitted effect of over 60% in size
# Conditions: purified TGR, DTNB reduction, TNB absorbance 405 nm; series mostly up to 114 µM; activity change, negative = inhibition: at the top concentration
# Outline: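 First, TGR (20 nM dispensed) and NADPH were mixed with compound. Second, a 15 min room-temperature incubation followed. Third, further NADPH and then DTNB were added to start the reaction. Finally, TNB absorbance was monitored kinetically.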
# % is scaled to controls: 0 for no effect and ±100 for the full control effect; potency is read from the fitted curve at half-maximal effect.
Compound,"activity change, negative = inhibition",Potency
S=C(NCc1ccc2c(c1)OCO2)NCc1ccco1,,35.5 µM (active)
Cc1ccc(NC(=O)CSc2nc3ccccc3c3nc(CCn4cncc4C)nn23)cc1F,-0.64% (inactive),
O=C1CC[C@H](O)CCN1[C@H](CSc1ccc(Br)cc1)Cc1ccccc1,-6.32% (inactive),
COc1cc(Cn2c(N)c(C(=O)NCc3ccco3)c3nc4ccccc4nc32)cc(OC)c1OC,,7.08 µM (active)
CC(OC(=O)c1ccc2noc(-c3ccccc3)c2c1)C(N)=O (centres undefined),,35.5 µM (active)
Nc1nc(SCC(=O)Nc2ccc(Cl)c([N+](=O)[O-])c2)n[nH]1,-2.15% (inactive),
Cc1ccc(C(=O)Cn2cccn2)cc1,2.69% (inactive),
Cc1ccccc1-c1nc(CS(=O)(=O)CC(=O)Nc2cc(Cl)cc(Cl)c2)c(C)o1,-0.424% (inactive),
COc1ccccc1-c1noc(CSc2nnc(-c3ccccc3)n2-c2ccc(C)c(C)c2)n1,4.75% (inactive),
CC1Cc2cc(S(=O)(=O)CCC(=O)NCc3ccc(Cl)cc3)ccc2N1C(=O)C1CC1 (centres undefined),2.16% (inactive),
O=C(CSc1cn(CC(=O)N2CCOCC2)c2ccccc12)Nc1ccccc1,11.4% (inactive),
C=Cn1c(C(=O)O)ccc1-c1ccc(OC)cc1,-6.86% (inactive),
CCOc1ccccc1CNCc1c(C(=O)O)c(C)n(Cc2ccc(C)cc2)c1C,-3.22% (inactive),
COc1cccc(NC(=O)CSC2=Nc3ccccc3C3=NC(CC(=O)NC4CCCCC4)C(=O)N23)c1 (centres undefined),3.31% (inactive),
COC(=O)C(CC(=O)Nc1cc(C)ccc1C)Nc1ccccc1OC (centres undefined),-24.7% (inactive),
CS(=O)(=O)c1ccc2c(c1)SC1=NC(=O)/C(=C/c3ccco3)C(=N)N12,,20 µM (active)
CCOc1ccc(CNC(=O)CCc2c(C)nn(-c3ccc(N4CCCCC4)nn3)c2C)cc1,-3.22% (inactive),
Cc1ccc(-c2noc(-c3nnn(-c4cccc(C(F)(F)F)c4)c3N)n2)cc1,7.72% (inactive),
Cc1oc(-c2ccccc2F)nc1CS(=O)(=O)CC(=O)NCCCN(C)C1CCCCC1,3.21% (inactive),
COc1cc(NC(=O)c2nc3ccccc3nc2C)cc(OC)c1OC,-0.972% (inactive),
CCOc1ccccc1NC(=O)CN1CCCN(Cc2cccc(Cl)c2)S1(=O)=O,5.08% (inactive),
Cc1cccc(NC(=O)N2CCC(CN3CCc4ccccc4C3)CC2)c1C,2.98% (inactive),
COc1ccc(SC[C@H](Cc2ccccc2)N2CCN(CCc3ccccc3)CCC2=O)cc1,,17.8 µM (active)
Cc1ccc(Cl)cc1N(C)C(=O)C1CCCN(c2ncnc3onc(-c4ccc(F)cc4)c23)C1 (centres undefined),6.45% (inactive),
COc1ccccc1C(CNC(=O)c1cccc(NS(=O)(=O)c2ccc(Br)cc2)c1)N(C)C (centres undefined),-18.1% (inactive),

Compound,"activity change, negative = inhibition",Potency
CCOc1ccc(CCNC(=O)c2c(C)oc3ncn(C)c(=O)c23)cc1,0.186% (inactive),
COc1ccc(-c2cn(-c3ccc(C)cc3)c(=O)n2CC(=O)Nc2ccc(OC)c(OC)c2)cc1,-2.58% (inactive),
N#Cc1ccccc1S(=O)(=O)N1CCN(C(=O)c2cc(-c3ccccc3)nn2-c2ccccc2)CC1,-1.32% (inactive),
Cc1nccc(-c2ccc(-n3c(C)ccc3C)cc2)n1,,39.8 µM (active)
CN(C)C(CNC(=O)c1ccc(S(=O)(=O)NCc2ccco2)cc1)c1ccccc1 (centres undefined),-27% (inactive),
Cc1ccc(CNC(=O)CCCNC(=O)c2ccc(Cl)cc2)n1C,,25.1 µM (active)
CCOC(=O)c1ccc(-n2c(CCC(=O)O)ccc2-c2ccccc2)cc1,,28.2 µM (active) and 50.1 µM (active)
CN(C)CC1CCCCC1=O (centres undefined),,11.2 µM (active)
Cn1cnc([N+](=O)[O-])c1Sc1n[nH]c(N)n1,,10 µM (active)
COc1ccc(CC(=O)N2CC(=O)Nc3ccc(Br)cc3C2c2ccc(F)cc2)cc1OC (centres undefined),18.4% (inactive),
COc1ccc(NC(=O)Cn2c(-c3ccc(OC)cc3)cn(-c3ccc(C)cc3)c2=O)cc1,-3.25% (inactive),
CC(C)c1ccc(NS(=O)(=O)c2ccc3[nH]cc(C(=O)NC4CCCC4)c(=O)c3c2)cc1,7.55% (inactive),
Cc1ccccc1-c1nc(CS(=O)(=O)CC(=O)NC(C)c2ccccc2)c(C)o1 (centres undefined),,inactive and 39.8 µM (active)
C=CCN1C=C2C(=O)C(C)(OC(=O)CCc3ccccc3)C(=O)C=C2C=C1c1ccc(C#N)cc1 (centres undefined),-25.6% (inactive),
OC(COCc1ccco1)CN1CCN(c2ccccc2)CC1 (centres undefined),-1.65% (inactive),
COc1cccc(/C=C2\SC(=N)N(c3ccc(F)cc3)C2=O)c1,3.46% (inactive),
COc1cc(/C=C2/C(=O)NN(c3ccc(F)cc3)C2=O)cc([N+](=O)[O-])c1O,-12.7% (inactive),
Cc1cc(C)n2nc(C(=O)NC(C)(C)C)nc2n1,-8.16% (inactive),
Cc1cc(C)c(NC(=O)CSc2nc3nccnc3c(=O)n2CCc2c[nH]c3ccccc23)c(C)c1,-4.93% (inactive),
Cc1cc(C)n2nc(SCC(N)=O)nc2n1,1.42% (inactive),
Cc1ccc(NC2=C(c3ccc(C(F)(F)F)cc3)C(=O)c3ccccc32)cc1F,1.74% (inactive),
Cc1oc2ccc(O)c(CN3CCOCC3)c2c1C(=O)Nc1cccc(Cl)c1C,1.69% (inactive),
Cc1ccc2cccc(NC(=O)c3cccc4ccccc34)c2n1,-0.566% (inactive),
CCOc1ccc(C(C)=O)cc1COC(=O)CN1C(=O)NC2(CCCC2)C1=O,,10 µM (active)
COc1ccccc1-c1cc(C(F)(F)F)nc(S(=O)(=O)CCCC(=O)Nc2cc(C)ccc2O)n1,-34.7% (inactive),

Compound,"activity change, negative = inhibition",Potency
CN1CCN(C(CNC(=O)c2ccccc2F)c2ccc3c(c2)OCO3)CC1 (centres undefined),-3.13% (inactive),
Cc1ccc(Nc2nnc(-c3ccc(C)c(S(=O)(=O)N4CCCCC4)c3)c3ccccc23)cc1,-0.898% (inactive),
O=C(NCCS(=O)(=O)N1CCN(c2ccc(F)cc2)CC1)c1ccccc1Br,-2.24% (inactive),
COc1ccc(NC(=O)Nc2cccc(-c3noc(C)n3)c2)cc1,-2.78% (inactive),
Cc1ccc(N2C(=O)C3C4C=CC(CC4)C3C2=O)cc1Br (centres undefined),-3.52% (inactive),
Cc1ccc(NC(=O)C(Cc2ccccc2)NS(=O)(=O)c2ccc3c(c2)oc(=O)n3C)cc1C (centres undefined),-0.776% (inactive),
COc1ccc(C(CC(=O)N2CCN(c3ccccc3)CC2)c2c(O)cc(OC)cc2OC)cc1 (centres undefined),-0.401% (inactive),
CCOC(=O)c1c(C)oc2nc(C)nc(N3CCN(c4ccc(OC)cc4)CC3)c12,0.844% (inactive),
CC(=O)N1CCN(CC(C)(C)NS(=O)(=O)c2ccc(C)cc2)CC1,-16.5% (inactive),
COc1ccccc1/C=C/C(=O)NC(=S)N1CCOCC1,-5.17% (inactive),
Cc1occc1C(=O)NNC(=S)NCC(C)C,-10.8% (inactive),
CCOc1cccc2cc(-c3cn4c(n3)sc3cc(C)ccc34)c(=O)oc12,1.43% (inactive),
CCOC(=O)C1(CCc2ccccc2)CCN(Cc2ccco2)CC1,-14.5% (inactive),
COc1ccccc1CN1CCC(CNC(=O)c2cnn(-c3ccccc3Cl)c2C2CCN(C(=O)OC(C)(C)C)CC2)CC1,3.34% (inactive),
COc1cc(OC)cc(-c2nc3nc(C)c(CCC(=O)Nc4ccc(C)cc4)c(C)n3n2)c1,-1.28% (inactive),
O=C(Nc1ccc(C(=O)OCc2cc(=O)n3nc(C4CC4)sc3n2)cc1)c1ccc(F)cc1,-6.43% (inactive),
Cc1ccc(C2=C/C(=C\c3cccnc3)C(=O)O2)cc1,-8.03% (inactive),
COc1ccc2c(Sc3ccc(C)cc3)c(C(=O)NC(C)c3ccccc3)[nH]c2c1 (centres undefined),5.33% (inactive),
CC[N+](C)(CC)CCC[n+]1c(-c2ccccc2)c2cc(N)ccc2c2ccc(N)cc21,,39.8 µM (active)
Cc1ccc(Cn2c(C)nc3c(c2=O)c2nc4ccccc4nc2n3Cc2ccco2)cc1,,1.41 µM (active)
O=C(NCCCO)C(=O)Nc1c2c(nn1-c1ccc(F)cc1)CSC2,-26.7% (inactive),
Cc1ccccc1C(CC(=O)c1cccs1)C(C#N)C#N (centres undefined),,3.16 µM (active)
COc1ccccc1/C=C/C1=NC(=C\N(C)C)/C(=O)O1,-9.84% (inactive),
CCOC(=O)c1ccc(COC(=O)CCc2nc(-c3ccccc3)c(-c3ccccc3)o2)cc1,2.19% (inactive),
O=C(CSc1oc(-c2ccccc2)nc1S(=O)(=O)c1ccc(Br)cc1)NC1CCCCC1,-3.74% (inactive),

Compound,"activity change, negative = inhibition",Potency
Cc1ccc(S(=O)(=O)CC(=O)NC(C)c2ccccc2)cc1 (centres undefined),0% (inactive),
C[C@H]1CCC(=O)N([C@H](CSc2ccccc2)Cc2ccccc2)CC1,-20% (inactive),
CCOC(=O)c1c(S(=O)(=O)N2CCC(C(=O)NCc3ccccc3OC)CC2)c(C)n(C)c1C,-1.86% (inactive),
CCCCCn1c(=O)[nH]c2cc(C(=O)Nc3cc(C)cc(C)c3)ccc2c1=O,0.323% (inactive),
Cc1nn(Cc2ccc(F)cc2)c(C)c1NC(=O)c1cc(CC(C)C)on1,0.928% (inactive),
CCOc1ccccc1N(C)C(=O)c1cc2c(s1)-c1ccccc1OC2,0.733% (inactive),
CCC/C=C(\CCC)C(NC(=O)Cc1ccccc1)c1ccc(C(=O)OC)cc1 (centres undefined),-12.9% (inactive),
O=C(CC1N=C2c3ccccc3N=C(SCc3ccc(F)cc3)N2C1=O)NCc1cccs1 (centres undefined),-1.39% (inactive),
CCSc1nc(C)c(CCOc2cccc(C)c2)c(=O)[nH]1,-7.91% (inactive),
COc1ccccc1N1CCN(CC(=O)NC(=O)NCc2ccco2)CC1,3.23% (inactive),
Cc1nc(N2CCOCC2)c2c(C(=O)NCc3cccc(Cl)c3)c(C)oc2n1,4.57% (inactive),
CN(C)c1ccc(C(CNS(=O)(=O)c2cc(F)ccc2F)N2CCOCC2)cc1 (centres undefined),,44.7 µM (active)
COc1ccc(Cl)cc1NC(=O)Cn1nc(-c2ccc(C)cc2)n(C)c1=S,-1.27% (inactive),
CCN1CCN(C(c2ccc(C)cc2)c2c(O)cc(C)n(Cc3ccco3)c2=O)CC1 (centres undefined),,4.47 µM (active)
COc1ccccc1NC(=O)/C=C/C(N)=O,,2.82 µM (active)
CCOc1ccc(CCNC(=O)CN(c2ccc(C)cc2)S(=O)(=O)N(C)C)cc1OCC,5.27% (inactive),
CCOc1ccccc1CNC(=O)c1ccc2c(c1)nc1n2CCC(C)C1 (centres undefined),-0.951% (inactive),
COc1cc(OC)cc(C(=O)Nc2c(C(=O)Nc3ccc(F)cc3)oc3ccccc23)c1,4.09% (inactive),
COc1ccc(C)cc1NC(=O)C(=O)NCCc1sc(-c2cccc(C)c2)nc1C,6.58% (inactive),
Cc1cc(C)nc(SC(C)C(=O)N/N=C/c2cccs2)n1 (centres undefined),11.3% (inactive),
COc1ccc(Cl)cc1NC(=O)CCC(=O)c1ccc(C)cc1,3.91% (inactive),
Fc1ccccc1/C=C1\CCCC2=C1Nc1ncnn1C2c1ccccc1F (centres undefined),,1.26 µM (active)
Cc1ccc(NC(=O)c2cn3c4c(ccc(Cl)c4c2=O)OC(C)C3)cc1C (centres undefined),-0.119% (inactive),
COC(=O)c1ccc(OC(=O)c2cnccn2)cc1,,56.2 µM (active)
